We go through 24 compounds from PubChem BioAssay (NCATS).

One experiment relates to WaGa. In words: qHTS assay to identify novel small-molecules to repurpose for Merkel cell carcinoma treatment (AID 1296009). Further: nearly all actives have a fitted effect of over 60% in size. Further: potency means the concentration at half of the fitted maximal effect. To be noted: MCC and control cell lines, CellTiter-Glo viability, 72 h; series mostly up to 46 µM. The gist of the method:
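Viability readout: ATP luminescence (CellTiter-Glo) after 72 hr drug exposure at 37 degree celsius. Dose-response format was 8 points for NPC and 11 points for MIPE; data normalized to in-plate controls.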
(In qHTS, concentration-response curves come from the screen itself.)

Another experiment deals with C33A. Description: Primary qHTS to identify gynecologic anti-cancer compounds using libraries of approved drugs and bioactive compounds (AID 1345084). Further: nearly all actives have a fitted effect of over 55% in size. The conditions noted are these: Gynecologic cancer cell panel viability, ATPlite luminescence, 48 h; series mostly up to 57.5 µM. An outline of the steps: (§1)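 Cells, 1,000 per well, were allowed to settle for 16 h at 37 C before compound addition. Five concentrations were tested for 48 h, and viability was read by ATPlite luminescence after 15 min at room temperature.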

The test system of a further experiment is CAOV3. The description is as above. To be noted: Gynecologic cancer cell panel viability, ATPlite luminescence, 48 h; series mostly up to 57.5 µM. An outline of the steps: as §1
Background: Cellular ATP, detected with luciferase, serves as a proxy for viable cell number.

The next experiment concerns CASKI. The description is as above. To be noted: Gynecologic cancer cell panel viability, ATPlite luminescence, 48 h; series mostly up to 57.5 µM. The gist of the method: as §1
Another experiment deals with Es-2. Described as above. To be noted: Gynecologic cancer cell panel viability, ATPlite luminescence, 48 h; series mostly up to 57.5 µM. An outline of the steps: as §1
Another experiment relates to HeLa. The description is as above. To be noted: Gynecologic cancer cell panel viability, ATPlite luminescence, 48 h; series mostly up to 57.5 µM. An outline of the steps: as §1
Another experiment relates to Hek293T. The description is as above. To be noted: Gynecologic cancer cell panel viability, ATPlite luminescence, 48 h, control line for the selectivity index; series mostly up to 57.5 µM. The gist of the method: as §1
Another experiment has as its system JEG-3. The experiment is described as above. The conditions noted are these: Gynecologic cancer cell panel viability, ATPlite luminescence, 48 h; series mostly up to 57.5 µM. An outline of the steps: as §1
The next experiment concerns OV90. The description is as above. To be noted: Gynecologic cancer cell panel viability, ATPlite luminescence, 48 h; series mostly up to 57.5 µM. An outline of the steps:
as §1

Another experiment has as its system PA-1. Described as above. The conditions noted are these: Gynecologic cancer cell panel viability, ATPlite luminescence, 48 h; series mostly up to 57.5 µM. The gist of the method: as §1

Inconclusive results are not listed. Activity calls are given as the source filed them. The call rests on the fitted dose curve; in most records, active means well fitted curve in the direction sought with a large enough effect; inconclusive means small, poorly fitted or top-dose-only effect, or another doubt; inactive means no such curve, though single readings can be large; an effect the other way counts as inactive or inconclusive.

As to `C=CC(=O)Nc1cc2c(Nc3ccc(F)c(Cl)c3)ncnc2cc1C#CC(C)(C)N1CCN(C)CC1`, the Potency with WaGa was 5.26 µM (active).

Regarding `CC[C@@H]1C(=O)N(C)c2cnc(Nc3ccc(C(=O)NC4CCN(C)CC4)cc3OC)nc2N1C1CCCC1`, the Potency in the experiment on WaGa was 4.69 µM (active).

`Cc1cc(Nc2cc(NC(=O)c3c(Cl)cccc3Cl)ccn2)nc(N)n1`: the Potency in the experiment on WaGa was 2.35 µM (active).

As to `C1=CCOCc2cc(ccc2OCCN2CCCC2)Nc2nccc(n2)-c2cccc(c2)OCC1`, in the experiment with WaGa, the Potency is 9.35 µM (active).

As to `CC=CC1=C(C(=O)O)N2C(=O)[C@H](NC(=O)[C@H](N)c3ccc(O)cc3)[C@@H]2SC1`, in the experiment on WaGa, the Potency entry was “inactive”.

For `Cc1[nH]c2ccccc2c1CCNCc1ccc(C=CC(=O)NO)cc1`, the Potency with WaGa is 0.059 µM (active).

In the case of `COc1cc(C(=O)NS(=O)(=O)c2ccccc2C)ccc1Cc1cn(C)c2ccc(NC(=O)OC3CCCC3)cc12`, the Potency result with WaGa, in the experiment with C33A, with CAOV3, in the experiment on CASKI, in the experiment on Es-2 and in the experiment on HeLa was “inactive” throughout. Moreover, the Potency result in the experiment on Hek293T, in the experiment on JEG-3, in the experiment with OV90 and in the experiment with PA-1 was “inactive” in each case.

For the compound `CC(C)(C)c1cc(C(C)(C)C)c(NC(=O)c2c[nH]c3ccccc3c2=O)cc1O`, the Potency entry in the experiment on WaGa is “inactive”.

For `CC(C)c1ccc(Cn2ccc3c4c(N)nc(NC5CC5)nc4ccc32)cc1`, in the experiment on WaGa, the Potency was 9.35 µM (active).

Consider `CC(C)Nc1cc(C(F)(F)F)cc2nc(NC(=O)c3cccnc3)nn12`, for which the Potency entry with WaGa, with C33A, in the experiment with CAOV3, in the experiment with CASKI, in the experiment with Es-2 and with HeLa was “inactive” each time. In addition, the Potency entry with Hek293T, in the experiment with JEG-3 and in the experiment on OV90 was “inactive” each time.

As for `O=C(C=Cc1cccc(S(=O)(=O)Nc2ccccc2)c1)NO`, the Potency with WaGa was 3.03 µM (active).

Take `O=C(c1cncc(Br)c1)N1CCC(N2CCCC2)CC1`: the Potency entry in the experiment with WaGa, with C33A, with CAOV3, with CASKI, with Es-2 and in the experiment with HeLa was “inactive” each time. Also, the Potency result with Hek293T, in the experiment with JEG-3, in the experiment on OV90 and in the experiment on PA-1 was “inactive” throughout.

As for `COc1ccc(-n2nc(C(N)=O)c3c2C(=O)N(c2ccc(N4CCCCC4=O)cc2)CC3)cc1`, the Potency result with WaGa, in the experiment with C33A, in the experiment on CAOV3, in the experiment with CASKI, with Es-2 and in the experiment with HeLa was “inactive” throughout. In addition, the Potency entry in the experiment with Hek293T, in the experiment on JEG-3, in the experiment with OV90 and in the experiment on PA-1 was “inactive” throughout.

On to `O=C(C=Cc1c(C(=O)O)[nH]c2cc(Cl)cc(Cl)c12)Nc1ccccc1`, for which, in the experiment on WaGa, the Potency entry was “inactive”.

Regarding `CCCCCCCCCC(=O)N[C@@H](Cc1c[nH]c2ccccc12)C(=O)N[C@H](CC(N)=O)C(=O)N[C@@H](CC(=O)O)C(=O)N[C@@H]1C(=O)NCC(=O)N[C@@H](CCCN)C(=O)N[C@@H](CC(=O)O)C(=O)N[C@H](C)C(=O)N[C@@H](CC(=O)O)C(=O)NCC(=O)N[C@H](CO)C(=O)N[C@@H]([C@@H](C)CC(=O)O)C(=O)N[C@@H](CC(=O)c2ccccc2N)C(=O)O[C@@H]1C`, the Potency entry in the experiment on WaGa, in the experiment with C33A, in the experiment on CAOV3, in the experiment with CASKI, in the experiment with Es-2 and in the experiment on HeLa was “inactive” each time. For the same compound, the Potency result in the experiment with Hek293T, in the experiment on JEG-3, in the experiment with OV90 and with PA-1 was “inactive” each time.

As for `CCN1CCN(Cc2ccc(-c3cc4c(N[C@H](C)c5ccccc5)ncnc4[nH]3)cc2)CC1`, the Potency in the experiment on WaGa is 0.0209 µM (active).

Consider `Cc1cc(Nc2ncnc3ccc(-c4ccc(CNCCS(C)(=O)=O)o4)cc23)ccc1Oc1ccn2ncnc2c1`, for which, in the experiment with WaGa, the Potency is 5.26 µM (active). Moreover, the Potency entry in the experiment with C33A, in the experiment on CAOV3, in the experiment on CASKI, with Es-2, in the experiment on HeLa and with Hek293T was “inactive” each time. The Potency result in the experiment with JEG-3, in the experiment on OV90 and in the experiment on PA-1 was “inactive” each time.

As for `C[C@]12CC[C@H](O)CC1=CCC1C2CC[C@]2(C)C(n3cnc4ccccc43)=CCC12` (stereo partly specified), the Potency result with WaGa, in the experiment with C33A, with CAOV3, in the experiment on CASKI, with Es-2 and in the experiment with HeLa was “inactive” in each case. In addition, the Potency entry in the experiment with Hek293T, in the experiment with JEG-3, with OV90 and in the experiment on PA-1 was “inactive” in each case.

Regarding `CN1c2cc(O)c(N=NC(N)=O)cc2CC1S(=O)(=O)O` (stereo unspecified), the Potency entry with WaGa is “inactive”.

As to `CNC(=O)c1ccc(-c2cnc3ncc(Cc4ccc5ncccc5c4)n3n2)cc1F`, the Potency entry in the experiment on WaGa, in the experiment with C33A, in the experiment with CAOV3, with CASKI, in the experiment on Es-2 and in the experiment with HeLa was “inactive” in each case. For the same compound, the Potency entry in the experiment with Hek293T, with JEG-3, in the experiment with OV90 and in the experiment on PA-1 was “inactive” each time.

As to `N#Cc1c(O)c2c(-c3ccc(-c4ccccc4O)cc3)csc2[nH]c1=O`, the Potency entry with WaGa, in the experiment with C33A, with CAOV3, in the experiment with CASKI, with Es-2 and in the experiment with HeLa was “inactive” in each case. Further, the Potency result in the experiment on Hek293T, in the experiment on JEG-3, in the experiment on OV90 and in the experiment on PA-1 was “inactive” in each case.

Turning to `CC(=O)SC[C@@H](C)C(=O)N1CCC[C@H]1C(=O)N[C@@H](Cc1ccccc1)C(=O)O`, the Potency entry in the experiment on WaGa, with C33A, in the experiment on CAOV3, in the experiment on CASKI, in the experiment with Es-2 and in the experiment on HeLa was “inactive” throughout. The Potency entry with Hek293T, with JEG-3, in the experiment with OV90 and in the experiment on PA-1 was “inactive” throughout.

Turning to `CN(C1CCc2c(c3ccccc3n2CC(=O)O)C1)S(=O)(=O)c1ccc(F)cc1` (stereo unspecified), the Potency in the experiment on WaGa was 5.9 µM (active). Also, the Potency result in the experiment on C33A, in the experiment on CAOV3, in the experiment with CASKI, with Es-2, in the experiment on HeLa and in the experiment on Hek293T was “inactive” throughout. Also, the Potency result with JEG-3, in the experiment on OV90 and in the experiment with PA-1 was “inactive” throughout.

`CN(C)c1nc(Cc2ccc(NC(=O)c3ccc4ccccc4c3)cc2)nc(Cl)c1CC(=O)O`: the Potency entry with WaGa, with C33A, in the experiment on CAOV3, in the experiment with CASKI, in the experiment with Es-2 and in the experiment with HeLa was “inactive” each time. Besides, the Potency result with Hek293T, in the experiment with JEG-3, in the experiment with OV90 and with PA-1 was “inactive” each time.
